Among the data in PubChem BioAssay AID1224862 (National Center for Advancing Translational Sciences (NCATS), 2016) are Potency values, retold here.

Molecules are shown by their SMILES. Inconclusive results are not listed. Where a call stands in place of a potency, no number is given. Activity calls are given as the source filed them. Calls follow the shape of the dose curve; as a rule, active = well fitted cell-killing curve with a large enough effect; inconclusive = small, poorly fitted or top-dose-only effect, or effect the other way; inactive = flat fitted curve, though single readings scatter.

This assay is described as follows: Compound cytotoxicity measured by an ATP content assay as a counter-screen for lead compounds in human astrocytoma cell line (SNB-19). The conditions noted are these: SNB-19 astrocytoma viability, ATP luminescence; series mostly up to 46.1 µM. An outline of the steps: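 Cell viability was measured as ATP content by luminescence in SNB-19 astrocytoma cells in RPMI 1640 with 10% FBS. Compounds were incubated for set times such as 6, 24 or 72 h, and cytotoxicity was expressed as percent inhibition.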
With `COc1ccc2nc(NC(=O)Nc3ccccc3)sc2c1`, the Potency is 19.5 µM (active).

Take `COc1ccnc2c1CCCCC2S(=O)c1nc2ccccc2[nH]1` (stereo not given): the Potency result is “inactive”.

Take `COc1cc2nc(N3CCN(C(=O)C4CCCO4)CC3)nc(N)c2cc1OC` (stereo not given): the Potency entry was “inactive”.

`O=C(O)[C@H](CC(=O)N1C[C@@H]2CCCC[C@H]2C1)Cc1ccccc1`: the Potency entry is “inactive”.

On to `CC=CC[C@@H](C)C(=O)[C@H]1C(=O)N[C@@H](C(C)C)C(=O)N(C)CC(=O)N(C)[C@@H](CC(C)C)C(=O)N[C@@H](C(C)C)C(=O)N(C)[C@@H](CC(C)C)C(=O)N[C@@H](C)C(=O)N[C@H](C)C(=O)N(C)[C@@H](CC(C)C)C(=O)N(C)[C@@H](CC(C)C)C(=O)N(C)[C@@H](C(C)C)C(=O)N1C`, for which the Potency result was “inactive”.

Take `CC(C(=O)O)c1ccc(C(=O)c2cccs2)cc1` (stereo not given): the Potency result is “inactive”.

For `O=C(C=CC=Cc1ccc2c(c1)OCO2)N1CCCCC1`, the Potency entry is “inactive”.

In the case of `C[C@H](NC(=O)C(=O)Nc1ccccc1C(C)(C)C)C(=O)N[C@@H](CC(=O)O)C(=O)COc1c(F)c(F)cc(F)c1F`, the Potency result was “inactive”.

`Cc1oncc1C(=O)Nc1ccc(C(F)(F)F)cc1`: the Potency entry was “inactive”.

For `COc1cccc2c1C(=O)c1c(O)c3c(c(O)c1C2=O)C[C@@](O)(C(=O)CO)C[C@@H]3O[C@H]1C[C@H](N)[C@H](O[C@@H]2CCCCO2)[C@H](C)O1`, the Potency result was “inactive”.

In the case of `O=C(O)CCC(=O)c1ccc(-c2ccccc2)cc1`, the Potency result was “inactive”.

`c1ccc(CCNc2nc(-c3ccccc3)cs2)cc1`: the Potency result is “inactive”.

In the case of `CN(C)c1ccc2cc(C(=O)N[C@@H](CCCN=C(N)CCl)C(=O)NCc3ccccc3)ccc2c1`, the Potency result was “inactive”.

`CC[C@]1(O)C[C@H]2CN(CCc3c([nH]c4ccccc34)[C@@](C(=O)OC)(c3cc4c(cc3OC)N(C=O)[C@H]3[C@@](O)(C(=O)OC)[C@H](OC(C)=O)[C@]5(CC)C=CCN6CC[C@]43[C@@H]65)C2)C1`: the Potency entry is “inactive”.

Take `CC(=O)Oc1ccccc1C(=O)Nc1ncc([N+](=O)[O-])s1`: the Potency entry is “inactive”.

With `Cc1ccc(O)c(N=Nc2ccccc2)n1`, the Potency is 7.74 µM (active).

Turning to `CCCCCNC(=O)N1CCC(CN(Cc2ccc(Cl)cc2)Cc2ccc([N+](=O)[O-])s2)C1` (stereo not given), the Potency entry is “inactive”.

For `CC(C(=O)O)c1ccc2c(c1)[nH]c1ccc(Cl)cc12` (stereo not given), the Potency entry is “inactive”.

As for `CCOC1OC(=O)C[C@H]1NC(=O)[C@@H]1CCCN1C(=O)[C@@H](NC(=O)c1ccc(N)c(Cl)c1)C(C)(C)C` (stereo not given in full), the Potency result is “inactive”.

Turning to `Nc1ccc(N=Nc2ccccc2)c(N)n1`, the Potency entry was “inactive”.

On to `N#C/C(=C\c1ccc(O)c(O)c1)C(=O)Nc1ccccc1`, for which the Potency entry is “inactive”.

Regarding `Cc1ccc(C(=O)c2ccc(CC(=O)O)n2C)cc1`, the Potency entry is “inactive”.

Take `CCCS(=O)c1ccc2nc(NC(=O)OC)[nH]c2c1` (stereo not given): the Potency entry was “inactive”.

For `O=S(=O)(O)c1ccc2nc(-c3ccccc3)[nH]c2c1`, the Potency entry is “inactive”.

As to `CC1(C)Cc2c(sc(NC(=S)NC(=O)c3ccccc3)c2C(=O)O)CO1`, the Potency result was “inactive”.

For `O=C(CS)Nc1ccccc1`, the Potency result is “inactive”.

Take `O=C(O)c1cc([N+](=O)[O-])ccc1NCCCc1ccccc1`: the Potency entry was “inactive”.

Take `C[C@@H](O[C@H]1OCCN(Cc2n[nH]c(=O)[nH]2)[C@@H]1c1ccc(F)cc1)c1cc(C(F)(F)F)cc(C(F)(F)F)c1`: the Potency entry is “inactive”.

With `Cc1cccc(/C=C/c2ccccc2)n1`, the Potency result was “inactive”.

As for `CC(=NNC(=S)N1CCC1)c1ccccn1`, the Potency entry was “inactive”.

As for `C[C@@H](N)c1ccc(C(=O)Nc2ccnc3[nH]ccc23)cc1`, the Potency result was “inactive”.

In the case of `CC1=C(CO)C(=O)O[C@@H]([C@@H](C)[C@H]2CC[C@H]3[C@@H]4C[C@H]5O[C@]56[C@@H](O)C=CC(=O)[C@]6(C)[C@@H]4CC[C@]23C)C1`, the Potency result is “inactive”.

Consider `COc1ccc(-c2cc(=O)c3c(O)cc(O)cc3o2)cc1O`, for which the Potency result was “inactive”.

In the case of `CO[C@H]1C(=O)[C@]2(C)[C@@H](OC)C[C@H]3OC[C@@]3(OC(C)=O)[C@H]2[C@H](OC(=O)c2ccccc2)[C@]2(O)C[C@H](OC(=O)[C@H](O)[C@@H](NC(=O)OC(C)(C)C)c3ccccc3)C(C)=C1C2(C)C`, the Potency entry was “inactive”.

On to `O=C1C[C@@H](c2ccc(O)cc2)Oc2cc(O)cc(O)c21`, for which the Potency result was “inactive”.
